Reference: the supplement of paper PMC11732987, “Enantioselective OTUD7B fragment discovery through chemoproteomics screening and high-throughput optimisation” (Communications Chemistry, 2025)

Assays:
Experiment in all cases: log2 ratio of Biotin-Ahx-Ub-VS probe labelling (fragment/DMSO); higher = less target engagement (more negative = stronger competition), active = hit call of the paper (q ≤ 0.05, log2 ratio ≤ -1)
Conditions in all cases: compound concentration: 200 uM; treatment time: 3 h
ALG13 = target: T1, ALG13 (UniProt Q9NP73)
T1 sequence (whole entry): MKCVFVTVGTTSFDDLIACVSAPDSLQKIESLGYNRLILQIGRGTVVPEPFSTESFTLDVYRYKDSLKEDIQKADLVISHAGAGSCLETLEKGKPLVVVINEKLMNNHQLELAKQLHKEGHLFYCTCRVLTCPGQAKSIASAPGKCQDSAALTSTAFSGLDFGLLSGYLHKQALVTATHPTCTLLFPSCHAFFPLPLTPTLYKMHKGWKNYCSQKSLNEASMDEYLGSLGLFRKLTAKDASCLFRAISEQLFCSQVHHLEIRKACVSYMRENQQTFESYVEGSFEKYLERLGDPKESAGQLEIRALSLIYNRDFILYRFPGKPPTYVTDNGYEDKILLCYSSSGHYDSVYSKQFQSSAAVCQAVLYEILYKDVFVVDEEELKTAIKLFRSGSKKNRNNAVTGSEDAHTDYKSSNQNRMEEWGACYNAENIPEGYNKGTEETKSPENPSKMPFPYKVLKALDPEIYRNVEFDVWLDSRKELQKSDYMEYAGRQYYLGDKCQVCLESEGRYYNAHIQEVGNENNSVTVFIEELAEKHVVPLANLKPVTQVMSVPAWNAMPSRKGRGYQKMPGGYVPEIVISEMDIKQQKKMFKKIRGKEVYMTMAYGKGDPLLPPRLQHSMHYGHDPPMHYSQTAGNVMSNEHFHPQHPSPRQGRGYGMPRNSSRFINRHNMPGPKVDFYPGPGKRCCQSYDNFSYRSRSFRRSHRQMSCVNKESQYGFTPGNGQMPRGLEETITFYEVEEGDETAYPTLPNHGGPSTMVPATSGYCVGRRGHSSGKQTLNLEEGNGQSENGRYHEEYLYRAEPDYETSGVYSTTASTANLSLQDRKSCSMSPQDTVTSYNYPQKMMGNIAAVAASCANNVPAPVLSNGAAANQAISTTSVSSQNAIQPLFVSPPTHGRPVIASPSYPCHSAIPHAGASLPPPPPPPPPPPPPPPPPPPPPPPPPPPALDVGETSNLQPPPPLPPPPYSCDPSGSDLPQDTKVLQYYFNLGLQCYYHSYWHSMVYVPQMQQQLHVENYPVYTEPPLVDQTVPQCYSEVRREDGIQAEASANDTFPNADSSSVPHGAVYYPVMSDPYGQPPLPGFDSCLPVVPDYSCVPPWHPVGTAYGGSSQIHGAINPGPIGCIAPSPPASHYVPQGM
Procedure, shortened: (§1)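 Fragment (200 µM) or vehicle was incubated for 3 h with triplicate HEK293T lysate samples of 495 µg, which were then treated with Biotin-Ahx-Ub-VS at 0.5 µM final for 1 h. Labelled DUBs were enriched on NeutrAvidin, digested with LysC and trypsin, and analysed by diaPASEF LC-MS/MS. Values are average log2 fragment/vehicle ratios from an unpaired t-test on global-median-normalised Spectronaut label-free quantities, using proteins with ≥2 unique peptides.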

ATXN3 = ATXN3 (UniProt P54252)
Procedure, shortened: as §1

BAP1 = target: T2, BAP1 (UniProt Q92560)
T2 sequence (whole entry): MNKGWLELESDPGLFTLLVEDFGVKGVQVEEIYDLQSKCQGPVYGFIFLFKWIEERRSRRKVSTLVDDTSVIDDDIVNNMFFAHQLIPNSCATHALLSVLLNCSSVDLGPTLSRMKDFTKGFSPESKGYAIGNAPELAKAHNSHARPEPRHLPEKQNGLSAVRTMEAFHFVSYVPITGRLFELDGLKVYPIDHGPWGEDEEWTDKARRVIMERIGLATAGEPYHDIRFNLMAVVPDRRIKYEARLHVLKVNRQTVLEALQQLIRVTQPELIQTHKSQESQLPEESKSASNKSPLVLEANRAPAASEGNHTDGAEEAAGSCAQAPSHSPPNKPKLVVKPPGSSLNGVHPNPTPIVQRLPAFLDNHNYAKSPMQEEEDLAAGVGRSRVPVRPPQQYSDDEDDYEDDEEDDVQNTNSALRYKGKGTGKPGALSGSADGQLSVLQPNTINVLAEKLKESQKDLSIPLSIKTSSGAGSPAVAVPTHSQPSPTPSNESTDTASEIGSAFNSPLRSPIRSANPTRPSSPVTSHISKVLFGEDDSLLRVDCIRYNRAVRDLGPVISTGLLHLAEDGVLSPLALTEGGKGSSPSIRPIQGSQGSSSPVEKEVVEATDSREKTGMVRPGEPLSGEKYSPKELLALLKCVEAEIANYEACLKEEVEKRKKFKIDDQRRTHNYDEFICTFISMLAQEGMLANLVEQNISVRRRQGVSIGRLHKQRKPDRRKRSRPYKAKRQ
Procedure, shortened: as §1

EIF3F = EIF3F (UniProt O00303)
Procedure, shortened: as §1

EIF3H = EIF3H (UniProt O15372)
Procedure, shortened: as §1

FAM105A = target: T3, FAM105A (UniProt Q9NUU6)
T3 sequence (whole entry): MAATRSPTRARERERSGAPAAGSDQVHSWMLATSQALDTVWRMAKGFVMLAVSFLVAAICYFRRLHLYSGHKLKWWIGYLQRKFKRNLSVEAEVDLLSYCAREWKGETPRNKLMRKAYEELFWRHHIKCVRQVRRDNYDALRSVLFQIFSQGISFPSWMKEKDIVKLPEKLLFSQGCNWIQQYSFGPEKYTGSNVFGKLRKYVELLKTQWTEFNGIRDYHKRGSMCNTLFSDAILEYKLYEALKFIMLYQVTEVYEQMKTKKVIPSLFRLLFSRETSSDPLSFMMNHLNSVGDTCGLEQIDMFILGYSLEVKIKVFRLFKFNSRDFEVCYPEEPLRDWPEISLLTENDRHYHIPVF
Procedure, shortened: as §1

OTUB1 = OTUB1 (UniProt Q96FW1)
Procedure, shortened: as §1

OTUD4 = target: T4, OTUD4 (UniProt Q01804)
T4 sequence (whole entry): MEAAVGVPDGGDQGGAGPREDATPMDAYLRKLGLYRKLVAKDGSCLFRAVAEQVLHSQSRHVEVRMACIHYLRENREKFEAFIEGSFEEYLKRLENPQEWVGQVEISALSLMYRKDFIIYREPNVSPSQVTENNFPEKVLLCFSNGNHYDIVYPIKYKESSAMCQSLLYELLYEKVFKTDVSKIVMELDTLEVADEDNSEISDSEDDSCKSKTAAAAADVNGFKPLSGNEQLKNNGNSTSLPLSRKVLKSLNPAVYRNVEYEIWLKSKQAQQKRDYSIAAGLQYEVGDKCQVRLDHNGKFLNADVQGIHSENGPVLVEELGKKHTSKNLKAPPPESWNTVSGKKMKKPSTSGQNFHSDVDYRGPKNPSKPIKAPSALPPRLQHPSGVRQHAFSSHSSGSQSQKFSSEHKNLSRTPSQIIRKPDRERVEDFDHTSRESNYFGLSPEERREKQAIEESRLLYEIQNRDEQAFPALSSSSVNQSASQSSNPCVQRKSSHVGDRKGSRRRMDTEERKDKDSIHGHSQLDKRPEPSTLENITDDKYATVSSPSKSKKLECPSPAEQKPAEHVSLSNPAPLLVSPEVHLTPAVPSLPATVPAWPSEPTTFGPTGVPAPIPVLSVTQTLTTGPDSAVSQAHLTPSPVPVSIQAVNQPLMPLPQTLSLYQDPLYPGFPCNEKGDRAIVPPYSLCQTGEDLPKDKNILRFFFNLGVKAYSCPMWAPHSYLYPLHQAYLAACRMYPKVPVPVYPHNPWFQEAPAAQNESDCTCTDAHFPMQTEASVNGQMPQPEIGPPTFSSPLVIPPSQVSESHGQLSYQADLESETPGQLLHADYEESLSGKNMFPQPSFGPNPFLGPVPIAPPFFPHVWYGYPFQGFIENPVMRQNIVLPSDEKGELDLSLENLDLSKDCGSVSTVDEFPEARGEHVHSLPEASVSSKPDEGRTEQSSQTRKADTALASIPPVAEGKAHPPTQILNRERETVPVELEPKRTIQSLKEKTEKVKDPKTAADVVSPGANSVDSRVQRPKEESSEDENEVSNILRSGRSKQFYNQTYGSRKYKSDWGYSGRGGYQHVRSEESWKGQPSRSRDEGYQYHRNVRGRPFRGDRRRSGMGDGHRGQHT
Procedure, shortened: as §1

OTUD5 = target: T5, OTUD5 (UniProt Q96G74)
T5 sequence (whole entry): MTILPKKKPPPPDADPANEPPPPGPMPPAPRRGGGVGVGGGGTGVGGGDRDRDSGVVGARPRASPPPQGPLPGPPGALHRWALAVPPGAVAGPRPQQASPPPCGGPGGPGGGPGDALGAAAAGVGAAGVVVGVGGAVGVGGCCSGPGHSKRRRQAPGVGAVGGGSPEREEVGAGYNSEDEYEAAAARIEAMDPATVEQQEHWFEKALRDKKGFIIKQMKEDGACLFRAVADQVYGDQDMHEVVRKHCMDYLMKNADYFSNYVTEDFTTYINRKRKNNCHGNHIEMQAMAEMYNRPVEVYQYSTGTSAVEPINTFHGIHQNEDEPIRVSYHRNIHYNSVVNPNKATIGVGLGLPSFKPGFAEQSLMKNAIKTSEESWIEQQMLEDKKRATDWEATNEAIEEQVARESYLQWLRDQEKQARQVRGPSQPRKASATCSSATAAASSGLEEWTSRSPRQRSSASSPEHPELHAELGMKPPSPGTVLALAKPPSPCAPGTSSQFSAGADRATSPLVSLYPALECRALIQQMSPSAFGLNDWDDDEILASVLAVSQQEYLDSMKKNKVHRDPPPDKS
Procedure, shortened: as §1

Measured: log2 ratio of Biotin-Ahx-Ub-VS probe labelling

Chain of EIF3H (O15372 whole entry): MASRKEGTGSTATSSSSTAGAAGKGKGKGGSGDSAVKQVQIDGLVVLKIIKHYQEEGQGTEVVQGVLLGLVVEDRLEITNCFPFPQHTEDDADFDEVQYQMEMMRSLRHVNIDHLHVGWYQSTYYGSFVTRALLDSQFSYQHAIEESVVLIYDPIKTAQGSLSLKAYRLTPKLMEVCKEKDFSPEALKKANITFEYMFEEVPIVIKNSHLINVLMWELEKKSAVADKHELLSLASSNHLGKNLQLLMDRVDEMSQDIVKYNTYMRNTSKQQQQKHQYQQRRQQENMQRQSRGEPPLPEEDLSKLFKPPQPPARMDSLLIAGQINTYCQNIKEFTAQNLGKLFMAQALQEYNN
Chain of ATXN3 (P54252 whole entry): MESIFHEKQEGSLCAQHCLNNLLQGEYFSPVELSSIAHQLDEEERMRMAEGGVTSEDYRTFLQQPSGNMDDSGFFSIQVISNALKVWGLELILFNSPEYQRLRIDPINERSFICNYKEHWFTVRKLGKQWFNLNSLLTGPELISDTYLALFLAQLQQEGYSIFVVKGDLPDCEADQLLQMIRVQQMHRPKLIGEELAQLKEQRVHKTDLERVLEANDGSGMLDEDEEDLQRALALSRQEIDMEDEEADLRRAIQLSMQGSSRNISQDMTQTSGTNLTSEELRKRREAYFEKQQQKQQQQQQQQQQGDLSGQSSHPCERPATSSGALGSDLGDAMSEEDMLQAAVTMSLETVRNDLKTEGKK
Chain of OTUB1 (Q96FW1 whole entry): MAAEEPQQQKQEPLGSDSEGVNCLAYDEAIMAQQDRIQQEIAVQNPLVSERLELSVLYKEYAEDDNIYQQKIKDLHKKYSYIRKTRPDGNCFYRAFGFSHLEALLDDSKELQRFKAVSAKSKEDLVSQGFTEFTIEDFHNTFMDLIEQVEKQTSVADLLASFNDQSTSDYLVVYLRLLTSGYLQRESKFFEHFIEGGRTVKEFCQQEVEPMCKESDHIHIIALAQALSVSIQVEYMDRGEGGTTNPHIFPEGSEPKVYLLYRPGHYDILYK
Chain of EIF3F (O00303 whole entry): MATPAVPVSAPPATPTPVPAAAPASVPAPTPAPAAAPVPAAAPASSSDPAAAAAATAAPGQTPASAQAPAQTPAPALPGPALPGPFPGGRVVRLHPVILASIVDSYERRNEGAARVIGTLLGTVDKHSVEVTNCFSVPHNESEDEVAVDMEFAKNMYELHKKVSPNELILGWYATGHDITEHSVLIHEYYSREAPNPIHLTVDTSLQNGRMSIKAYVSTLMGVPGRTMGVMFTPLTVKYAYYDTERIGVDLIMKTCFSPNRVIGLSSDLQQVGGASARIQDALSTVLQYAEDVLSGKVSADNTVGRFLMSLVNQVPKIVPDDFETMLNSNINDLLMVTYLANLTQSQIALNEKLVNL

O=C(CCl)NCC1(c2ccccc2)CC1
active: ALG13 -1.4 | BAP1 -1.15
inactive: ATXN3 0.0359 | EIF3F -0.053 | EIF3H 0.176 | FAM105A -0.0439 | OTUB1 0.0757 | OTUD4 -0.368 | OTUD5 -0.335
